Where “and” joins values, the source holds several entries; their conditions need not be identical. Equal entries are not always repeated. Results filed as inconclusive are left out. Some compounds were tested as several samples or in several runs, with calls that do not always agree. Calls of active or inactive are those of the source. Calls come from the whole dose curve; as a rule, active = well fitted cell-killing curve with a large enough effect; inconclusive = small, poorly fitted or top-dose-only effect, or effect the other way; inactive = no such curve, though single readings can be large or run the other way.
Test: Viability qHTS for spleen associated tyrosine kinase inhibitor (SYKi) drug resistant MV4-11 cells (AID 1963824); note: nearly all actives have a fitted effect of over 35% in size
Conditions: SYKi-resistant MV4-11 viability, CellTiter-Glo, 72 h; series mostly up to 45 µM; viability, % of control: at the top concentration
Description: Department of Medicine, Hematology/Oncology
University Hospital Frankfurt, Germany.
Trials have shown promising clinical activity of the selective SYK inhibitor entospletinib in patients with high expressing HOXA9/MEIS1 acute leukemias. As the development of resistance mechanisms is a common problem in the use of targeted drugs, we performed a chemical library screen to identify drug sensitivities in SYK inhibitor resistant AML cells. […] Glucocorticoids are potent immunosuppressants which work in part by inhibiting the transcription of cytokine genes.
Described herein is a viability screen to look for activity in the SYK inhibitor drug resistant cell line against four NCATS compound libraries (MIPE 5.0, NPC, NPACT, and Kinase) totaling 11372 compounds. Active hits were reacquired for confirmation and further secondary assay testing.
SEQUENCE No. (e.g., 1, 2, 3, etc.); […] (e.g., Cells, Incubation, Reagent, etc.); VALUE; DESCRIPTION.
1; Media; 2uL; white, solid-bottom Corning assay plate.
2; Compounds; 23nL; Echo acoustic dispenser.
3; Cell; 5uL; 500 cells per well.
4: Incubation; 72hr; 37 C, 5% CO2, 95% humidity.
5; Reagent; 3uL; CellTiter-Glo reagent (Promega).
6; Incubation; 10min; room temperature.
7; Detection; Luminescence; ViewLux plate reader (PerkinElmer).
NOTES (numbers refer to Sequence numbers above
1. Quantitative high-throughput screening (qHTS) of small molecule compounds was conducted on drug resistant SYKi MV4-11 cell line.
2. Twenty-three nanoliter of small molecule compounds were added to each assay plates using the Echo acoustic dispenser (Beckman Coulter).
3. Cells were seeded into the assay plates at a final density of 500 cells in 5uL of media per well using the Multidrop Combi dispenser.
4. Plates were covered with stainless steel gasketed lids and incubated for 72 hours at standard cell culture conditions.
5. Viability was assessed by adding 3uL of CellTiter-Glo detection reagent (Promega).
6. Plates were covered with gasket lids and incubated for 10 minutes at room temperature.
7. Luminescence was measured on a ViewLux plate reader (PerkinElmer).
In the case of `C=C(CO)C(=O)O[C@H]1C/C(C)=C/CC/C(CO)=C/[C@H]2OC(=O)C(=C)[C@H]12`, the “viability, % of control” value is reported as 78.5% (inactive).
For `CCCCCCCCCCCC[N+](C)(C)CCOc1ccccc1`, the Potency was 2.66 µM (active).
For `CCCCCCC1C(=O)O[C@H](C)[C@H](NC(=O)c2cccc(NC=O)c2O)C(=O)O[C@@H](C)[C@@H]1OC(=O)CC(C)C` (stereo not given in full), the Potency was 0.291 µM (active).
With `O=P1(N(CCCl)CCCl)NCCCO1` (stereo not given) the Potency was “inactive”.
In the case of `C[C@H](Nc1ncnc2nc[nH]c12)c1nc2ccc(F)cc2c(=O)n1-c1ccccc1`, the Potency is reported as 0.651 µM (active).
In the case of `CCNC(=O)CC1N=C(c2ccc(Cl)cc2)c2cc(OC)ccc2-n2c(C)nnc21` (stereo not given), the Potency is reported as 8.33 µM (active) and inactive and 517 nM (active).
With `CCOc1ccccc1-n1c(C(C)N2CCN(C(=O)COc3ccc(Cl)cc3)CC2)nc2ccccc2c1=O` (stereo not given) the Potency was 1.46 µM (active) and 1.32 µM (active).
For `O=c1[nH]oc2c1CCNC2`, the “viability, % of control” value was 78.1% (inactive).
In the case of `CCC1C2CC3C4N(C)c5ccccc5C45CC(C2C5O)N3C1O` (stereo not given), the “viability, % of control” value is reported as 4.78% (inactive).
In the case of `CCC(C)/C=C(C)/C=C/C1=CC2=C(Cl)C(=O)C(C)(OC(C)=O)C(=O)C2=CO1` (stereo not given), the Potency is reported as 8.05 µM (active).
In the case of `C/C=C(\C)C(=O)OC1C2C3(C)CCC(OC4CC(OC)C(OC5OC(C)C(O)C(OC)C5O)C(C)O4)CC3CCC23OC32CCC(C(C)=O)C2(C)C1OC(=O)/C(C)=C/C` (stereo not given), the Potency is reported as 3.9 µM (active).
With `CC(C)(O)/C=C\C(=O)[C@](C)(O)[C@H]1[C@H](O)C[C@]2(C)[C@@H]3CC=C4[C@@H](C=C(O)C(=O)C4(C)C)[C@]3(C)C(=O)C[C@@]12C` the Potency was 0.0468 µM (active).
For `COc1cccc(NCC(F)Cn2c3ccc(Br)cc3c3cc(Br)ccc32)c1` (stereo not given), the Potency was 2.06 µM (active).
For `C[C@@H]1CN(Cc2ccc(F)cc2)CCN1C(=O)COc1ccc(Cl)cc1NC(N)=O`, the Potency was 0.82 µM (active).
With `OC1(c2ccc(Cl)cc2)c2ccccc2C2=NCCN21` (stereo not given) the Potency was 16.4 µM (active).
In the case of `ClCCN1CCCC1`, the “viability, % of control” value is reported as 94% (inactive).
For `CNC(=O)c1ccc(N2C(=S)N(c3ccc(C#N)c(C(F)(F)F)c3)C(=O)C23CCC3)cc1F`, the Potency was 18.6 µM (active).
With `CN1CCc2cc3c(cc2C1C1OC(=O)c2c1ccc1c2OCO1)OCO3` (stereo not given) the “viability, % of control” value was 92.9% (inactive).
In the case of `Cc1ccc2c(c1)C1CN(C)CCC1N2` (stereo not given), the “viability, % of control” value is reported as 99.8% [at 17.3 µM] (inactive).
In the case of `COC(=O)N1CCN(C(=O)Cc2ccc(Cl)c(Cl)c2)[C@@H](CN2CCCC2)C1`, the “viability, % of control” value is reported as 69.3% (inactive).
In the case of `CN1C(=O)C(Cc2ccc3ccccc3c2)N=C(c2ccc(O)cc2)c2cc(Cl)ccc21` (stereo not given), the Potency is reported as 13 µM (active).
For `COc1ccc2c3c1O[C@H]1[C@@H](O)C=C[C@H]4[C@@H](C2)N(C)CC[C@@]341`, the Potency was 30 µM (active).
For `Cc1ccc(-n2nccn2)c(C(=O)N2CCN(c3nc4cc(Cl)ccc4o3)CCC2C)c1` (stereo not given), the Potency was 9.2 µM (active).
For `C[C@]12CC[C@@H]3c4ccc(OC(=O)N(CCCl)CCCl)cc4CC[C@H]3[C@@H]1CC[C@@H]2OP(=O)(O)O`, the Potency was “inactive”.
In the case of `C=CC(C)(C)c1[nH]c2c(CC=C(C)C)cc(CC=C(C)C)cc2c1C[C@@H]1NC(=O)[C@H](C)NC1=O`, the “viability, % of control” value is reported as 91.6% (inactive).
With `C=C(CO)C(=O)O[C@H]1CC(=C)[C@@H]2C[C@H](O)C(=C)[C@@H]2[C@H]2OC(=O)C(=C)[C@@H]21` the Potency was 1.61 µM (active).
With `COc1cc(OC)c(OC)cc1C=O` the “viability, % of control” value was 99.6% [at 91.9 µM] (inactive).
With `C/C=C1/CN2CC[C@]34C(=Nc5ccc(OC)cc53)C2C[C@@H]1C4(CO)C(=O)OC` (stereo not given in full) the “viability, % of control” value was 66.3% (inactive).
For `O=S(=O)(F)Cc1ccccc1`, the “viability, % of control” value was 86.9% (inactive).
For `CCN(Cc1ccc(Cl)nc1)/C(=C/[N+](=O)[O-])NC`, the “viability, % of control” value was 103% (inactive).
For `C[C@@H]1CN(C2CCC(C#N)(c3ccc(F)cc3)CC2)CC[C@]1(C(=O)O)c1ccccc1` (stereo not given in full), the “viability, % of control” value was 103% (inactive).
In the case of `CC(=O)OC[C@]12[C@H](OC(C)=O)C(=O)[C@@H]3[C@@H](O)[C@@]14O[C@@]3(C)COC(=O)c1cccnc1[C@@H](C)[C@H](C)C(=O)O[C@@H]([C@H](OC(C)=O)[C@@H]2OC(C)=O)[C@]4(C)O`, the Potency is reported as 5.44 µM (active).
In the case of `Cc1[nH]ncc1-c1cc2nc([C@@H]3CC4CCN3CC4)[nH]c(=O)c2s1`, the Potency is reported as 4.17 µM (active).
For `NCCc1cc(O)c(O)cc1O`, the “viability, % of control” value was 82.9% (inactive).
In the case of `N#CC(O[C@@H]1O[C@H](CO)[C@@H](O)[C@H](O)[C@H]1O)c1ccccc1` (stereo not given in full), the “viability, % of control” value is reported as 95.9% (inactive).
For `N[C@@H](Cc1ccc(Oc2cc(I)c(O)c(I)c2)c(I)c1)C(=O)O`, the “viability, % of control” value was 75.6% (inactive).
In the case of `CSCC[C@@H](NC(=O)[C@@H](Cc1ccccc1)NC(=O)CNC(=O)CNC(=O)[C@@H](N)Cc1ccc(O)cc1)C(=O)O`, the “viability, % of control” value is reported as 97.3% (inactive).
In the case of `COc1cc2c(cc1OC)[C@@]13CCN4CC5=CCO[C@H]6CC(=O)N2[C@H]1[C@H]6[C@H]5C[C@H]43`, the “viability, % of control” value is reported as 106% [at 17.3 µM] (inactive).
With `C[C@H](N)[C@H](O)c1ccc(O)c(O)c1` the “viability, % of control” value was 69.5% (inactive).
For `CCN(CC)CCOC(=O)C(O)(c1ccccc1)c1ccccc1`, the “viability, % of control” value was 91.9% (inactive).

— PubChem BioAssay (NCATS)
Potency is the fitted concentration of half-maximal effect.
